# Laboratory results taken from PubChem BioAssay AID540351 (The Scripps Research Institute Molecular Screening Center, 2011).
# Values without a mark were called inactive. No rule for the calls is given here.
# System: Potassium Channel [KATP]
# Assay: selectivity profiling over binding targets, CYP450 – biochemical, Ricerca HitProfilingScreen, selectivity assay for S1P3 agonist project, profiling panel (AID 540351)
# Settings: Ricerca receptor/enzyme binding panel plus CYP450, at 30 µM, active compounds read high
structure (smiles),measurement,value
O=C(c1cc(C2CC2)on1)N(C1CCCCC1)C1CCCCC1,inhibition,16%
